Experimental findings from PubChem BioAssay are described below.

Structures are written as SMILES. Several values for one entry are separate records, joined by “and”; a condition that tells them apart may be missing. Equal entries are not always repeated. Activity calls are given as the source filed them.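 Rule for the calls, unless noted: active = thallium flux through the channel raised or lowered by more than 3 SD from vehicle-only wells, actives on both sides; inactive = the rest.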

Assay [1] can be described thus: liver-stage malaria parasite growth inhibition, primary screen, cell-based, HepG2, luciferase luminescence, HepG2 viability (AID 624349; in the data active = parasite load remaining mostly below about 12%, no sharp cut-off; inactive = mostly above about 10%;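 note: 100% = mean of DMSO negative control wells on the same plate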). Conditions: P. berghei liver stage in HepG2, luciferase luminescence, concentration not given here; parasite load remaining: stronger effect = lower value; viability: measured here: HepG2 viability without parasites.
Assay [2] in a line: Cy5 fluorescence interference with SSB-bound oligo, artefact control for HCV NS3 helicase inhibitor project, biochemical, NIH Clinical Collection, E. coli SSB (AID 743268; call rule not given here).
Assay [3] has as its system Hepatitis C virus NS3 helicase. Put plainly: HCV NS3 helicase inhibitors, primary screen, biochemical, fluorescence polarization, NIH Clinical Collection (AID 743270; call rule not given here). Conditions: NS3 helicase binding to Cy5-dT15 DNA, stronger effect = higher value, concentration not given here. For orientation: Polarisation of emitted light reports the rotation of a fluorescent probe.
Assay [4] concerns the target Single-stranded DNA-binding protein (Escherichia coli (strain K12)) (UniProt P0AGE0). Description: E. coli SSB displacement from DNA, counter-screen for HCV NS3 helicase inhibitor project, biochemical, fluorescence polarization, NIH Clinical Collection (AID 743271; in the data active = inhibition above about 28%). Conditions: stronger effect = higher value, concentration not given here. A general note: The purpose of a counterscreen is to sort out artefacts and off-target activity.

Assay [5] is described as follows: fluorescence interference in NS3h assay format, artefact control for HCV NS3 helicase inhibitor project, biochemical, NIH Clinical Collection (AID 743272; call rule not given here;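 note: HCV NS3 helicase with a Cy5 labelled single stranded DNA probe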). To be noted: fluorescence interference counterscreen, stronger effect = lower value.
Assay [6] deals with Neuropilin-2 / VEGF-C interaction (human). Description: inhibitors of NRP2–VEGF-C binding, biochemical, microplate binding format, z-score (AID 743281; call rule not given here). To be noted: microplate NRP2/VEGF-C binding assay; stronger effect = lower value.
The nature of assay [7]: differential killing of epithelial or mesenchymal cells, primary screen, imaging, PC-3E GFP, TEM4-18 mCherry, co-culture (AID 1345086;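 active = compounds killing one labelled cell type while sparing the other, by normalised counts and ratio limits, not self-fluorescent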;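 note: cells exposed to compound for 72 h before imaging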;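 for red/green cell ratio (normalised): normalised mesenchymal count divided by normalised epithelial count so high means epithelial killing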). Conditions: imaging cell counts, at 1 µM.
Assay [8] in a line: sensitizers of A549 cells to miR-34 induction, primary screen, imaging, A549 dox-inducible miR-34, nuclei and caspase counts (AID 1347080;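 active = compounds whose cell count with miR-34 switched on is under 0.7 times the count with it off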). To be noted: A549 miR-34 inducible, Hoechst nuclei count, 48 h.
Assay [9] in a line: viability rescue of complex I mutant cybrids, primary screen, cell-based, galactose medium, ATP luminescence (AID 1645843;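 active = z-score of at least 1.8 in each of two replicates, scored against plate mean and spread of sample wells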;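 note: positive z means more ATP and so rescue of galactose-driven cybrid death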). Conditions: complex I mutant cybrid cells, 72 h, stronger effect = higher value.
Assay [10] has as its system F380Y. Put plainly: modulators of BK channel variants, profiling panel, selectivity assay, cell-based, U2OS BacMam, thallium flux, beta subunits (AID 1259406).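 Note: initial slope of Thallos dye fluorescence rise after thallium is added; log ratio against the mean of 0.3% DMSO vehicle wells on the same plate.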 Conditions: at 30 µM.
Assay [11] deals with F380Y/beta2Delta. Described as above. Conditions: at 30 µM.
Assay [12] deals with Calcium-activated potassium channel subunit alpha-1 (Homo sapiens) + Leucine-rich repeat-containing protein 26 (Homo sapiens) (UniProt Q12791+Q2I0M4). Described as above. To be noted: F380Y/Slo1WT/gamma1, at 30 µM.
Chain of Calcium-activated potassium channel subunit alpha-1 (Homo sapiens) + Leucine-rich repeat-containing protein 26 (Homo sapiens) (Q2I0M4 whole entry, looked up, one chain of several): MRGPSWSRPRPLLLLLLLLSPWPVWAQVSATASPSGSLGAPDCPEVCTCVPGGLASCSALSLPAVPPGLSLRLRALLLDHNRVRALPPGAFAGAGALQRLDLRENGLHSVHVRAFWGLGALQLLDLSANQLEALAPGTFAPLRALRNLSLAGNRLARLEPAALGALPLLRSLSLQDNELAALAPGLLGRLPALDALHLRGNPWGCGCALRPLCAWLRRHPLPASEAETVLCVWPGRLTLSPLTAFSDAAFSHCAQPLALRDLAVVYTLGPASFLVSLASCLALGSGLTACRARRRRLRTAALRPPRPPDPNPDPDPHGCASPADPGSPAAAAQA
Assay [13] relates to R275C. The description is as above. To be noted: at 30 µM.
Assay [14] concerns R275C/beta1. Described as above. To be noted: at 30 µM.
For assay [15], the system named is R275C/beta2Delta. The description is as above. To be noted: at 30 µM.
Assay [16] has as its system F380Y/beta1. The description is as above. To be noted: at 30 µM.
The subject of assay [17] is F380Y/beta4. Described as above. Conditions: at 30 µM.
For assay [18], the system named is R275C/beta4. Described as above. To be noted: at 30 µM.
In assay [19] the test system is R275C/Slo1WT/beta2. Described as above. Conditions: at 30 µM.
Assay [20] can be described thus: modulation of C. elegans fzo-1 (AID 1259413; call rule not given here;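 note: fzo-1 mutant C. elegans worms in liquid wells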). To be noted: C. elegans fzo-1 modulator screen, mean read-out; stronger effect = higher value.
The mark [21] stands for this setting: stronger effect = lower value, cell number ratio, induced over uninduced.
The mark [22] stands for this setting: measured here: relative caspase fold change +Dox/-Dox.
Setting [23] is: measured here: total cells with miR-34 induction, stronger effect = lower value.
Setting [24] is: measured here: total cells without miR-34 induction.

As a reminder, the viability is a read-out of living cells in per cent, often relative to untreated cells. As usually defined, the inhibition is the drop in the measured response relative to a control, in per cent.

With `CN(C)CC/C=C1/c2ccccc2COc2ccccc21`, the parasite load remaining in assay [1] is 72.1% (inactive) and 22.2% (inactive) and 49.1% (inactive). In assay [1], the viability is 73% and 104% and 60.2%. In addition, the figures for the fluorescence ratio in [2] and in assay [5] were 0.97 (inactive) and 0.93 (inactive), respectively. The inhibition was -1.98% (inactive) in assay [3] and -0.1% (inactive) in [4]. Moreover, the figures for the z-score in assay [6] and in assay [9] were -0.308 (inactive) and -0.705 (inactive), respectively. The red/green cell ratio (normalised) in assay [7] (actives lie on both sides, counts scaled to control wells, 1 = unselective) was 1.04 (inactive). Also, the normalised cell number in [7] (measured here: epithelial PC-3E GFP cell survival) turned out to be 1.34; in assay [7] (measured here: mesenchymal TEM4-18 mCherry cell survival) it was 1.4. The fold change in assay [8] (setting [21]) was 0.906 (inactive) and 0.927 (inactive); in assay [8] (setting [22]), 1.31 and 1.98. Further, the cell count is 8570 and 9810 in assay [8] (setting [23]); 9460 and 10600 in [8] (setting [24]). The log fold change Tl+ flux was 0.124 (active) in [10]; 0.0845 (active) in [11]; 0.0355 (inactive) in [12]; 0.0343 (inactive) in assay [13]; 0.0624 (inactive) in assay [14]; 0.0478 (inactive) in [15].
Consider `C=CC1=C(C(=O)O)N2C(=O)[C@@H](NC(=O)C(=NO)c3csc(N)n3)[C@H]2SC1`, for which the parasite load remaining in assay [1] is 50% (inactive). The viability in assay [1] is 69.3%. The fluorescence ratio was 1 (inactive) in assay [2] and 0.91 (inactive) in assay [5]. In addition, the inhibition in [3] was 11.1% (inactive); in [4], 96.5% (active). Also, the log fold change Tl+ flux was 0.0518 (inactive) in assay [10]; 0.00826 (inactive) in [16]; 0.0258 (inactive) in assay [11]; 0.0162 (inactive) in assay [17]; -0.00804 (inactive) in assay [12]; -0.0491 (inactive) in assay [13]. The log fold change Tl+ flux in assay [14] is 0.0161 (inactive); in assay [15] it was 0.037 (inactive); in assay [18], 0.0002 (inactive); in [19], 0.0335 (inactive).
Consider `CN1CCN2c3ncccc3Cc3ccccc3[C@@H]2C1`, for which the parasite load remaining in assay [1] was 60.5% (inactive). In addition, the viability in [1] came out at 95.7%. Besides, the results for the fluorescence ratio in [2] and in assay [5] were 1 (inactive) and 1.01 (inactive), respectively. For the same compound, the results for the inhibition in assay [3] and in assay [4] were -1.36% (inactive) and 4.1% (inactive), respectively. The figures for the fold change in [8] (setting [21]) and in [8] (setting [22]) were 1.01 (inactive) and 3.94, respectively. Also, the cell count in [8] (setting [23]) turned out to be 10600; in assay [8] (setting [24]), 10500. For the same compound, the z-score in assay [9] was 0.765 (inactive). Also, the log fold change Tl+ flux was 0.081 (inactive) in [10]; 0.0391 (inactive) in [16]; 0.0643 (inactive) in assay [11]; 0.0496 (inactive) in assay [17]; -0.00307 (inactive) in assay [12]; 0.0138 (inactive) in assay [13]. Besides, the log fold change Tl+ flux was 0.0202 (inactive) in assay [14], 0.0645 (inactive) in assay [15], 0.023 (inactive) in assay [18] and -0.0289 (inactive) in assay [19].
With `CN(C)S(=O)(=O)c1ccc2c(c1)/C(=C\CCN1CCNCC1)c1ccccc1S2`, the parasite load remaining in assay [1] is -2.22% (inactive). Also, in assay [1], the viability worked out at 1.35%. Moreover, the results for the fluorescence ratio in assay [2] and in [5] were 1.07 (inactive) and 0.96 (inactive), respectively. In addition, the results for the inhibition in assay [3] and in assay [4] were -0.45% (inactive) and 1.81% (inactive), respectively. The fold change is 0.93 (inactive) in assay [8] (setting [21]) and 1.32 in assay [8] (setting [22]). The figures for the cell count in [8] (setting [23]) and in assay [8] (setting [24]) were 9850 and 10600, respectively. Besides, the z-score in [9] is -0.06 (inactive). Besides, the log fold change Tl+ flux in assay [10] was -0.0239 (inactive); in assay [16], -0.0463 (inactive); in assay [11], -0.0723 (inactive); in [17] it was -0.0323 (inactive); in assay [12], -0.0624 (inactive); in assay [13], -0.0283 (inactive). Further, the log fold change Tl+ flux in assay [14] is 0.0522 (inactive); in assay [15] it was 0.019 (inactive); in assay [18] it was 0.0353 (inactive); in assay [19], 0.0468 (inactive).
Take `CO[C@H]1C=CO[C@@]2(C)Oc3c(C)c(O)c4c(O)c(c(C=NN5CCN(C6CCCC6)CC5)c(O)c4c3C2=O)NC(=O)C(C)=CC=C[C@H](C)[C@H](O)[C@@H](C)[C@@H](O)[C@@H](C)[C@H](OC(C)=O)[C@@H]1C`: in assay [1], the parasite load remaining was 21.3% (inactive). Moreover, in [1], the viability was determined as 65.4%. Further, the log fold change Tl+ flux in assay [10] is 0.118 (active); in assay [16] it was -0.0391 (inactive); in [11] it was 0.0273 (inactive); in assay [17], 0.177 (active); in assay [12], 0.0556 (inactive); in assay [13] it was -0.0706 (inactive). For the same compound, the log fold change Tl+ flux in assay [14] was 0.0996 (active); in [15] it was 0.0465 (inactive); in [18], 0.28 (active); in assay [19] it was 0.00833 (inactive).
`CO[C@H]1/C=C/O[C@@]2(C)Oc3c(C)c(O)c4c(O)c(c(C=NN5CCN(C6CCCC6)CC5)c(O)c4c3C2=O)NC(=O)/C(C)=C\C=C\[C@H](C)[C@H](O)[C@@H](C)[C@@H](O)[C@@H](C)[C@H](OC(C)=O)[C@@H]1C`: the parasite load remaining in [1] is 21% (inactive). Further, the viability in [1] was found to be 92%. Further, the fluorescence ratio in assay [2] was 1.06 (inactive); in assay [5] it was 0.94 (inactive). Also, the inhibition in [3] was -0.45% (inactive); in assay [4] it was -0.48% (inactive). For the same compound, the results for the fold change in [8] (setting [21]) and in [8] (setting [22]) were 0.995 (inactive) and 1.52, respectively. The figures for the cell count in assay [8] (setting [23]) and in assay [8] (setting [24]) were 8010 and 8050, respectively. In addition, in [9], the z-score was -1.41 (inactive). The log fold change Tl+ flux is 0.0494 (inactive) in assay [10]; 0.0885 (inactive) in assay [16]; 0.179 (active) in assay [11]; 0.152 (active) in assay [17]; 0.0279 (inactive) in assay [12]; 0.0114 (inactive) in assay [13]. Besides, the log fold change Tl+ flux is 0.161 (active) in assay [14], 0.0213 (inactive) in assay [15], 0.283 (active) in [18] and 0.0216 (inactive) in assay [19].
Regarding `CC(=O)S[C@@H]1CC2=CC(=O)CCC2(C)[C@H]2CCC3(C)[C@@H](CC[C@@]34CCC(=O)O4)[C@H]12` (stereo not given in full), in assay [20], the mean signal was 260 (inactive).
On the same count and under the same terms, as for `C#C[C@]1(O)CC[C@H]2[C@@H]3CCC4=CC(=O)CC[C@@H]4[C@H]3CCC21C` (stereo not given in full), the figure is 236 (inactive).
In the case of `C=CC[C@@H]1C=C(C)C[C@H](C)C[C@H](OC)[C@H]2O[C@@](O)(C(=O)C(=O)N3CCCC[C@H]3C(=O)O[C@H](/C(C)=C/[C@@H]3CC[C@@H](O)[C@H](OC)C3)[C@H](C)[C@@H](O)CC1=O)[C@H](C)C[C@@H]2OC`, in assay [1], the parasite load remaining is 77.5% (inactive). Further, the viability in [1] worked out at 72.5%. Besides, the fluorescence ratio in assay [2] was 0.94 (inactive); in [5], 0.92 (inactive). Moreover, the inhibition is -1.19% (inactive) in assay [3] and 2.21% (inactive) in [4]. The log fold change Tl+ flux is -0.344 (active) in assay [10]; -0.0137 (inactive) in assay [16]; -0.629 (active) in assay [11]; 0.109 (active) in assay [17]; 0.0458 (inactive) in [12]; -0.067 (inactive) in [13]. Also, the log fold change Tl+ flux in [14] is 0.274 (active); in assay [15] it was 0.123 (active); in [18], 0.467 (active); in [19], 0.00553 (inactive).
